Here are results for 44 compounds from paper PMC4336329 (PLoS ONE, 2015).

The whole screen tested about 310,000 compounds, of which about 14,000 (4.5%) showed an effect of 50% or more. The effect is printed as a negative number. Only a selection was taken, and strong results are over-represented in it overall.
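Further: peak tail current of the secondary pulse compared with the same well before compound.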

The target of the experiment is human ether-à-go-go-related gene (hERG) potassium channel (human, UniProt Q12809). In words: primary screen, population patch clamp on CHO cells stably expressing hERG; higher = less effect of the substance.
human ether-à-go-go-related gene (hERG) potassium channel, sequence (Q12809 whole entry, looked up): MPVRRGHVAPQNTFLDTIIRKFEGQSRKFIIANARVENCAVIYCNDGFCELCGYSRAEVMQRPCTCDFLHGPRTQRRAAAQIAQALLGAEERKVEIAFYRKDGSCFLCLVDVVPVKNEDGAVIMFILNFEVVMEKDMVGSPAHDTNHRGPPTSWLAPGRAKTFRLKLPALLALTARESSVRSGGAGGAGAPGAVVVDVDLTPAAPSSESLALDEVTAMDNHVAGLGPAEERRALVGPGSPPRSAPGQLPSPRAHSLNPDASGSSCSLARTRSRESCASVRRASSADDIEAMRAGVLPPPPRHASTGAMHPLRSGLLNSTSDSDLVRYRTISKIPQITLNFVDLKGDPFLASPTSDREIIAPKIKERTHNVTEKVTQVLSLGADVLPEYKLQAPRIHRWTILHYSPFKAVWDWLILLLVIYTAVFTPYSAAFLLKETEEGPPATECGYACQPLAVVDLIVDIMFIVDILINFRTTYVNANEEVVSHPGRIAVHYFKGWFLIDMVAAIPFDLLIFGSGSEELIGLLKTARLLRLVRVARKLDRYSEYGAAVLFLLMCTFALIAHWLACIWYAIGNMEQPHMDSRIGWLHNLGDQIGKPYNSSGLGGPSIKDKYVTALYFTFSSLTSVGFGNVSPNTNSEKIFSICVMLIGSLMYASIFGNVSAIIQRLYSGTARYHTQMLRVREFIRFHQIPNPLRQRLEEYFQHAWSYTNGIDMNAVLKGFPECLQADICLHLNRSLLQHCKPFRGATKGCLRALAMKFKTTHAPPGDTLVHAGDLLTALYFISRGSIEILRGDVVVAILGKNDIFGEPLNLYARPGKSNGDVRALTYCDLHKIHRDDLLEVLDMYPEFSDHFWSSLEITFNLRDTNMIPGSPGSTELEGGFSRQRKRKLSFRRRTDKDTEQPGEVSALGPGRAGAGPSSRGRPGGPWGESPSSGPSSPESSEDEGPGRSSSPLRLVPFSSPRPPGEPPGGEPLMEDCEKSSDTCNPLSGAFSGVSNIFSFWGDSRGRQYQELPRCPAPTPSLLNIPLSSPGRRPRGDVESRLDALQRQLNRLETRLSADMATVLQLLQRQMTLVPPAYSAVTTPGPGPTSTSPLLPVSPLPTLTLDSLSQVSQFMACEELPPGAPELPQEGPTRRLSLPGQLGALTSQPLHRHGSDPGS
Consider `O=P(O)(O)O.c1ccc(CN(CC2=NCCN2)c2ccccc2)cc1`, for which the “hERG current change (%, negative = inhibition) at 10uM” value is -17.3%.

`CCN(Cc1ccccc1)C(=O)CCS(=O)(=O)c1ccc2c(c1)n(C)c(=O)c(=O)n2C`: the “hERG current change (%, negative = inhibition) at 10uM” value amounted to -15%.

Take `CC(C)COc1ccc(C(=O)CCN2CCCCC2)cc1.Cl`: the “hERG current change (%, negative = inhibition) at 10uM” value was -41.4%.

In the case of `O=C(c1cccc(-c2ccccc2F)c1)N1CC[C@@H](N2CCC(O)CC2)[C@H](O)C1`, the “hERG current change (%, negative = inhibition) at 10uM” value is recorded as -17.7%.

On to `O=C(COC(=O)/C=C/c1cccs1)Nc1nc(-c2ccccc2)cs1`, for which the “hERG current change (%, negative = inhibition) at 10uM” value came out at 12.1%.

Take `COCCn1c(SCC#N)nnc1-c1ccc2c(c1)OCO2`: the “hERG current change (%, negative = inhibition) at 10uM” value was -24.2%.

In the case of `c1ccc2c(-c3nnc(SCc4cn5ccccc5n4)o3)c[nH]c2c1`, the “hERG current change (%, negative = inhibition) at 10uM” value was -4.5%.

Regarding `Cc1sc2nc(CSc3ccccc3)nc(NCCN(C)C)c2c1C`, the “hERG current change (%, negative = inhibition) at 10uM” value is given as -72.2%.

As to `O=C1CCN(Cc2ccccc2)CCN1[C@H](CO)Cc1ccccc1`, the “hERG current change (%, negative = inhibition) at 10uM” value turned out to be 14.5%.

In the case of `CC(=O)N1CC2(C)CN(C(C)=O)CC(C)(C1)C2`, the “hERG current change (%, negative = inhibition) at 10uM” value is on record as 23.8%.

Regarding `Cc1ccc2c(c1)C1CN(C)CCC1N2C(=O)c1ccccc1NS(=O)(=O)c1cccc(C(F)(F)F)c1.Cl` (centres unmarked), the “hERG current change (%, negative = inhibition) at 10uM” value was -48.5%.

On to `O=C(c1cc(COc2ccc(F)cc2Cl)on1)N1CCCC(c2ccccc2)C1` (centres unmarked), for which the “hERG current change (%, negative = inhibition) at 10uM” value is given as -5.56%.

In the case of `O=C(NC1CCCC1)c1cccc(Cl)c1`, the “hERG current change (%, negative = inhibition) at 10uM” value is on record as 29.8%.

For `O=C(Nc1ccnn1C1CCN(Cc2ccn[nH]2)CC1)c1ccccc1`, the “hERG current change (%, negative = inhibition) at 10uM” value is given as -18.2%.

Consider `O=c1[nH][nH]c(C(F)(F)F)c1C=NCc1ccc(Cl)cc1`, for which the “hERG current change (%, negative = inhibition) at 10uM” value turned out to be -1.88%.

Regarding `O=C(CN1CCN(C(=O)c2cccc(-n3cnnn3)c2)CC1)Nc1ccccc1Cl`, the “hERG current change (%, negative = inhibition) at 10uM” value is given as -90.3%.

Turning to `O=C(O)C1=C[C@@H](c2ccc(Br)cc2)C[C@@H](OCc2ccc(CO)cc2)O1`, the “hERG current change (%, negative = inhibition) at 10uM” value is 18.2%.

Consider `Cc1ccc(NC(=O)CN2CCC(C(=O)c3ccc4c(c3)OCCO4)CC2)cc1`, for which the “hERG current change (%, negative = inhibition) at 10uM” value is -44.7%.

Consider `Oc1ccc(N2CCN(c3ccnc4cc(Cl)ccc34)CC2)cc1`, for which the “hERG current change (%, negative = inhibition) at 10uM” value is given as -22.7%.

Turning to `COc1cc2c(cc1NC(=O)C(C)OC(=O)/C=C/c1ccc(OC(F)F)cc1)oc1ccccc12` (centres unmarked), the “hERG current change (%, negative = inhibition) at 10uM” value is listed as 7.07%.

As for `COc1ccc(CCNC(=O)[C@@H](NC(=O)c2ccccc2F)C(C)C)cc1OC`, the “hERG current change (%, negative = inhibition) at 10uM” value is reported as -9.87%.

As for `FC(F)(F)c1cc(-c2cccs2)nc(N2CCOCC2)n1`, the “hERG current change (%, negative = inhibition) at 10uM” value is recorded as 1.94%.

As for `COc1ccc(C(=O)C(C)N(C(=O)c2ccc(Cl)cc2Cl)N2C(=O)C3C4C=CC(C4)C3C2=O)cc1` (centres unmarked), the “hERG current change (%, negative = inhibition) at 10uM” value is listed as 0.401%.

With `COc1cc2c(cc1OC)CN(c1ccc([N+](=O)[O-])cc1C#N)CC2`, the “hERG current change (%, negative = inhibition) at 10uM” value is reported as -50%.

Regarding `CCOC(=O)CNC(=S)N(Cc1ccccc1F)C1CCCCC1`, the “hERG current change (%, negative = inhibition) at 10uM” value is -73%.

In the case of `COc1ccc(C(=O)NCCNc2ccc([N+](=O)[O-])cc2)cc1OC`, the “hERG current change (%, negative = inhibition) at 10uM” value was -1.31%.

As to `O=C1CC2(CCN(C(=O)C(=O)c3c[nH]c4ccccc34)CC2)Oc2ccccc21`, the “hERG current change (%, negative = inhibition) at 10uM” value is given as -55.3%.

In the case of `CN(C)c1ccc(S(=O)(=O)N2CCCCC2)cc1NC(=O)C1CSC2(C)CCC(=O)N12` (centres unmarked), the “hERG current change (%, negative = inhibition) at 10uM” value is -22.3%.

Consider `CN(C)S(=O)(=O)c1ccc(NC(=O)c2ccc(Br)o2)cc1`, for which the “hERG current change (%, negative = inhibition) at 10uM” value was determined as -9.84%.

Take `COc1ccc(Nc2cc(C(=O)NCc3ccccn3)c3ccccc3n2)c(OC)c1`: the “hERG current change (%, negative = inhibition) at 10uM” value is 8.79%.

On to `Cc1cccc(Cn2c(=O)c3c(nc4n3CCN4Cc3ccco3)n(C)c2=O)c1`, for which the “hERG current change (%, negative = inhibition) at 10uM” value is -52.2%.

Turning to `CN(C)CCNc1nc(-c2ccccc2)c2c(c1C#N)CC(C)(C)OC2`, the “hERG current change (%, negative = inhibition) at 10uM” value is given as -42.4%.

On to `O=C(NCCN1CCOCC1)/C(=C\c1ccccc1Cl)NC(=O)c1ccccc1`, for which the “hERG current change (%, negative = inhibition) at 10uM” value was -16.2%.

`COc1ccccc1N1CCN(C2CCN(C(=O)c3ccc(F)cc3)CC2)CC1`: the “hERG current change (%, negative = inhibition) at 10uM” value is reported as -61%.

Consider `O=C(CSc1nnc(-c2cccnc2)n1Cc1ccco1)c1ccc(Cl)c(Cl)c1`, for which the “hERG current change (%, negative = inhibition) at 10uM” value is recorded as -45.2%.

With `COc1ccccc1CNCc1cc(OC)c(OC)cc1OC`, the “hERG current change (%, negative = inhibition) at 10uM” value is given as -10.3%.

Consider `Fc1ccc(CN2CCC(Cc3ccccc3)CC2)cc1F`, for which the “hERG current change (%, negative = inhibition) at 10uM” value turned out to be 2.03%.

With `Cc1ccc2[nH]c3c(=O)n(CC(=O)NCc4ccco4)ncc3c2c1`, the “hERG current change (%, negative = inhibition) at 10uM” value is on record as 21.9%.

As to `Cc1oc(-c2cccc(Cl)c2)nc1CS(=O)(=O)CC(=O)NCCN1CCCC1`, the “hERG current change (%, negative = inhibition) at 10uM” value stood at -0.675%.

`O=C(Nc1ccc(F)cc1)Nc1cc(S(=O)(=O)N2CCOCC2)ccc1N1CCCC1`: the “hERG current change (%, negative = inhibition) at 10uM” value is on record as -97.4%.

As to `COc1ccc(N2CC(C(=O)NCc3nnnn3-c3ccc(C)c(C)c3)CC2=O)cc1` (centres unmarked), the “hERG current change (%, negative = inhibition) at 10uM” value was -19.6%.

With `Cc1ccc2c(CC(=O)Nc3cccc(S(=O)(=O)N4CCOCC4)c3)coc2c1`, the “hERG current change (%, negative = inhibition) at 10uM” value is recorded as -51.4%.

In the case of `O=[N+]([O-])c1ccc(C2=NN(CCO)C(=Nc3ccc(OC(F)(F)F)cc3)SC2)cc1`, the “hERG current change (%, negative = inhibition) at 10uM” value was -13.5%.

Turning to `O=C1CC(c2ccco2)CC(O)=C1C=NCCN1CCN(C(=S)Nc2ccccc2)CC1` (centres unmarked), the “hERG current change (%, negative = inhibition) at 10uM” value is reported as -54.1%.
